Screen size: about 320,000 compounds; about 22,000 (6.9%) were called active. Another 27% or so got no clear call; they are omitted. The entries come from a sample that favours actives as a whole. A number with no mark means an inactive call. The call rests on the fitted dose curve; in most records, active means well fitted inhibition curve with a large enough effect; inconclusive means small, poorly fitted or top-dose-only effect, or another doubt; inactive means no such curve, though single readings can be large or run the other way.

This note sets out measurements from PubChem BioAssay AID504834 (National Center for Advancing Translational Sciences (NCATS), 2011).
On the % scale 0 is the no-effect control and ±100 the full control effect; potency means the concentration at half of the fitted maximal effect.

This experiment in a line: Primary qHTS for delayed death inhibitors of the malarial parasite plastid, 96 hour incubation. Conditions: P. falciparum luciferase reporter growth; series mostly up to 28.7 µM; activity change, negative = inhibition: at the top concentration. A digest of the protocol:
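Erythrocytes infected with luciferase-expressing P. falciparum were dispensed at 2% hematocrit and 0.05% parasitemia (final), then incubated with compounds 96 hours at 37 C in 5% CO2. Luminescence after detection reagent addition reported growth.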
As for `C#CCOCCOCCOCCNc1nc(N2CCN(C(=O)CCCCCCCCCCNC(=O)[C@H]([C@@H](C)CC)n3cc(CCCCN=C(N)N)nn3)CC2)nc(N2CCN(C(=O)CCCCCCCCCCNC(=O)[C@H](CO)n3cc(CCCSC)nn3)CC2)n1`, the Potency was 0.37 µM (active). With `Cc1ccccc1Cn1c2ccccc2c2cnn(CC(=O)NCc3ccco3)c(=O)c21`, the “activity change, negative = inhibition” value was -25.7%. On the same count and under the same terms, in the case of `COc1ccc(C(=O)NC(=S)N2CCNC(=O)C2CC(=O)OC(C)C)cc1` (configuration not stated) it was 4.17%. On the same count and under the same terms, the same measure for `CCc1nc2sc(C(=O)O)c(N)c2c2c1CCCC2`: -8.46%.

In the case of `COc1cccc(Nc2nnc(SCC(=O)N3CC(=O)Nc4ccccc43)s2)c1`, the Potency was 4.65 µM (active). As for `O=C(c1ccco1)N1CCN(C(=O)C2CC(c3ccc(Cl)c(Cl)c3)=NO2)CC1` (configuration not stated), the Potency was 5.86 µM (active).

Regarding `Cc1cccc2sc(N(CCCN(C)C)C(=O)CCS(=O)(=O)c3ccccc3)nc12`, the “activity change, negative = inhibition” value is 5.57%. As to `CCCN1C(=O)C(Cc2nc3ccccc3c(=O)n2-c2ccccc2)c2cc(C)ccc21` (configuration not stated), the Potency was 6.57 µM (active). In the case of `Cc1ccc2nc(-c3ccccc3)cc(C(=O)O)c2c1`, the “activity change, negative = inhibition” value was 13.1%.

For the molecule `CCCNC(=O)NCc1ccc(N2CCCC2=O)cc1`, the “activity change, negative = inhibition” value is -6.7%. The same measure, in the same setting: the same measure for `Oc1ccc(Cl)c2c1CCC2`: -18%. The same measure, in the same setting: the same measure for `O=C(COC(=O)c1cccs1)Nc1ccccc1Cl`: 10.8%; for `CCNS(=O)(=O)c1ccc(CCC(=O)N2CCN(c3ccc(OC)cc3)CC2)cc1`: 19.3%. With `CCc1ccc(C(CNc2nc(C(F)(F)F)nc3ccccc23)N(C)C)cc1` (configuration not stated), the Potency was 11.7 µM (active). As to `CCCOc1ccc(Cn2ccnc2)cc1[N+](=O)[O-]`, the “activity change, negative = inhibition” value was 0%. For the molecule `CCCCc1nc(NCc2ccccc2)c(C#N)c2c1CCCC2`, the Potency is 5.22 µM (active). In the case of `COc1ccc(C2CC(c3ccc(Cl)cc3Cl)Nc3nc(N)nn32)cc1OC` (configuration not stated), the “activity change, negative = inhibition” value is 1.9%. Same read-out and setting: the same measure for `CCn1cc(C(=O)OCC(=O)Nc2cccc(C)c2)c(=O)c2ccc(C)nc21`: 20.8%. The same measure, in the same setting: the same measure for `O=C(O)CCCC(=O)Nc1ccc(Oc2cccc(C(F)(F)F)c2)nc1`: -3.37%; for `COc1ccc(/C=C(/NC(=O)c2ccco2)C(=O)Nc2ccc(C(C)=O)cc2)cc1`: 32.6%; for `CCSc1nnc(SCC(=O)NNC(=O)c2ccccc2F)s1`: 26.7%.

For `COc1ccc(C(=O)N2CCCCC2C(=O)Nc2ccc(-n3nc(C)cc3C)cc2)o1` (configuration not stated), the Potency was 10.4 µM (active). As for `Cc1noc(C)c1S(=O)(=O)N(CC(=O)NCc1ccc(Cl)cc1)c1ccc2c(c1)OCO2`, the “activity change, negative = inhibition” value is -22.2%. Same read-out and setting: the same measure for `CCc1ccccc1NC(=O)CSc1nnc(CCNC(=O)OC(C)(C)C)o1`: 14.6%. The same measure, in the same setting: in the case of `CCn1cc(CN2CCC(C(=O)Nc3cccc(-c4cccc(Cl)c4)c3)CC2)c(C)n1` it was 11.7%.

`COc1ccc(C2CC(c3cccs3)=Nc3ccccc3S2)cc1OC` (configuration not stated): the “activity change, negative = inhibition” value is 11.8%. Still for that read-out and setting: in the case of `COc1ccc(CNC(=O)Cc2ccc(-c3ccccc3)cc2)cc1OC` it was -17.7%; in that of `O=C(CCCC(=O)N1CCN(c2cccc(Cl)c2)CC1)c1ccccc1`, 4.4%. For the molecule `O=C(Nc1ccncc1)c1ccc(Cl)c([N+](=O)[O-])c1`, the “activity change, negative = inhibition” value is 22.6%.

With `CC(=O)OC(C(=O)NCCc1ccccc1)c1cccnc1` (configuration not stated), the “activity change, negative = inhibition” value was 20.2%. On to `COc1cccc(/C=N/Nc2ncc(C(F)(F)F)cc2Cl)c1O`, for which the “activity change, negative = inhibition” value was 165%. The same measure, in the same setting: in the case of `CCOC(=O)CCP(=O)(O)C(O)(c1ccccc1)c1ccccc1` it was 6.27%; in that of `COc1ccc(OC)c(C(=O)NC(CC(N)=O)c2ccc(N3CCC(N4CCCCC4)CC3)c([N+](=O)[O-])c2)c1` (configuration not stated), 51.1%. For the molecule `Cc1ccc(NC(=O)CSc2nn3c(=O)c(C)nnc3s2)cc1Cl`, the Potency is 9.28 µM (active). Take `O=C(Cn1nc([N+](=O)[O-])nc1Br)NC1CCCCC1`: the “activity change, negative = inhibition” value was -21.7%. As for `COc1ccc(S(=O)(=O)N2CCN(C(=O)c3cccs3)CC2)cc1OC`, the “activity change, negative = inhibition” value was 43.7%. On the same count and under the same terms, the same measure for `N/C(=N\S(=O)(=O)c1ccc(Cl)cc1)N1CCOCC1`: -3.64%; for `Cc1nn(-c2ccccc2)c(=O)c2noc(C)c12`: 24.6%. On to `CCN(CC)S(=O)(=O)c1ccc(NC(=O)c2cnc(C)cn2)cc1`, for which the “activity change, negative = inhibition” value is -28.2%. The same measure, in the same setting: the same measure for `COc1cc(OC)c(NC(=O)C2CCCN2C(=O)OCc2ccccc2)cc1Cl` (configuration not stated): -25.4%; for `O=C(NCc1ccc2c(c1)OCO2)C(=O)NCC1OCCN1S(=O)(=O)c1ccc(F)cc1` (configuration not stated): -14.7%.

With `COc1cc(OC)c2ccc(=O)oc2c1C(CCN1CCN(c2ccccc2)CC1)c1ccc2c(c1)OCO2` (configuration not stated), the Potency is 9.28 µM (active).

`NC(=O)C1CCN(C(=O)CC2C(=O)NCCN2Cc2cccc(Oc3ccccc3)c2)CC1` (configuration not stated): the “activity change, negative = inhibition” value is 2.05%. With `O=C(CSc1ccc(-c2cccs2)nn1)Nc1ccccc1F`, the Potency was 2.33 µM (active). Regarding `CCN(C(=O)Cc1c(C(=O)O)n(CC)c2ccccc12)c1ccccc1C`, the “activity change, negative = inhibition” value was 41.7%. `O=C(NN1C(=O)C2C3C=CC(O3)C2C1=O)c1ccccc1` (configuration not stated): the Potency is 11.7 µM (active). As to `COc1ccc(OC)c(NC(=O)CN(C)CCOc2ccc(Br)cc2)c1`, the “activity change, negative = inhibition” value is -21.8%.

As to `Cc1ccc(-c2nnc(SCC(=O)N/N=C/c3cccs3)n2-c2ccc(C)cc2)cc1`, the Potency was 13.1 µM (active).

As to `CC(=O)C1=C(O)C(=O)N(c2ccc(Br)cc2)C1c1ccc([N+](=O)[O-])cc1` (configuration not stated), the “activity change, negative = inhibition” value is -0.955%. Still for that read-out and setting: the same measure for `CC(C)(C)c1csc(NC2=NS(=O)(=O)c3ccccc32)n1`: 0%.

On to `CCN(CC(=O)NCc1ccco1)S(=O)(=O)c1ccc(F)cc1`, for which the “activity change, negative = inhibition” value was 2.62%. The same measure, in the same setting: the same measure for `Cc1cccc(NC(=O)CN2CCN(CC(=O)NCC3(N4CCCCC4)CCCCC3)CC2)c1C`: 1.42%.
